MBD2 inh = inhibitors of MBD2 binding to methylated DNA, primary screen, biochemical, TR-FRET, DNA-binding domain, human; 370,000 compounds, 0.31% hits; AID 686964, 2013; inhibition, % at 4.4 µM; MBD2 binding to methylated oligonucleotide; in the data active = inhibition above about 13%
PG9 Ab binder = binders of HIV-1 gp120 antibody PG9, primary screen, biochemical, TR-FRET; TR-FRET gp120-PG9 antibody binding; inhibition, % at 6.7 µM; 360,000 compounds, 0.43% hits; in the data active = inhibition above about 8.5%
rCAG binder = binders of r(CAG) RNA repeats, primary screen, biochemical, fluorescence; 370,000 compounds, 1.3% hits; r(CAG) RNA repeat, TO-PRO-1 dye displacement fluorescence; inhibition, % at 3 µM; AID 651821, 2012;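 active = inhibition above the plate cutoff, the mean of all test compounds on that plate plus 3 SD, cut at about 35% in these data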;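 also: 0% = DMSO alone and 100% = 100 µM mitoxantrone as full dye displacement; higher means more dye released from RNA so lower well fluorescence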
UHRF1 binding = UHRF1 methylated DNA binding inhibitors, primary screen, counter-screen for MBD2 inhibitor project, biochemical, TR-FRET, human UHRF1, single concentration. E3 ubiquitin-protein ligase UHRF1 (Homo sapiens), Q96T88. UHRF1 binding to methylated oligo. inhibition, % at 4.4 µM. 370,000 compounds, 0.75% hits; in the data active = inhibition above about 21%;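 also: UHRF1 SRA domain binding a hemimethylated CpG hairpin DNA probe; 0% = median of test compound wells and 100% = reference inhibitor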
DNMT1 block = human DNMT1 methyltransferase inhibitors, primary screen, biochemical, molecular beacon, fluorescence, HinP1I cleavage, uHTS; inhibition (reported as % activation of signal), % at 10 µM; 360,000 compounds, 0.83% hits; in the data active = inhibition above about 50%
LEDGF integ inh = blockers of LEDGF/p75-dependent integrase strand transfer – biochemical, TR-FRET, high throughput, primary screen; HIV-1 integrase (with human LEDGF/p75); TR-FRET IN-LEDGF/p75 DNA integration, Eu/Cy5; inhibition, % at 3.7 µM; 370,000 compounds, 0.64% hits; AID 743269, 2014;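 active = inhibition above the screen-wide mean plus 3 SD, cut at about 13% in these data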;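 also: signal is the Cy5 over europium emission ratio at 671 and 618 nm; 0% = plate median of compound wells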
PG9 bind confirm = binders of anti-gp120 antibody PG9, confirmation, biochemical, TR-FRET; shares compounds with PG9 Ab binder; TR-FRET PG9 antibody binding; inhibition, % at 6.7 µM; 1,500 compounds, 90% hits; AID 651571, 2012; in the data active = inhibition above about 9%
PGV04 counter = binders of control antibody PGV04, counter-screen for PG9 antibody binder project, biochemical, TR-FRET, distinct HIV envelope site; shares compounds with PG9 Ab binder; inhibition, % at 6.7 µM; AID 651604, 2012; 1,500 compounds, 95% hits; TR-FRET PGV04 antibody-gp120 binding; in the data active = inhibition above about 9.5%
Active calls of the source: *. A selection: hits, their analogues and other compounds. The true share with any hit is near 3.5%.

`Cc1cccc(C(C(C(=O)c2ccccc2)N2CCOCC2)N2CCOCC2)c1` (stereo unspecified) gave MBD2 inh -3.8, PG9 Ab binder 0.0, rCAG binder 3.6, UHRF1 binding -2.1, DNMT1 block -0.2 and LEDGF integ inh -4.4.
Screening Cc1cc(C(=O)Nn2cnnc2)ccc1[N+](=O)[O-] returned MBD2 inh -3.2, PG9 Ab binder 2.0, rCAG binder 3.1, UHRF1 binding 3.2, DNMT1 block 2.8 and LEDGF integ inh 1.7.
COc1ccccc1CNc1ncnc2cc(Cl)ccc12 was read as MBD2 inh -4.3, PG9 Ab binder 89.7*, rCAG binder 0.9, UHRF1 binding 1.0, DNMT1 block 3.8, LEDGF integ inh -1.0, PG9 bind confirm 91.1* and PGV04 counter 92.9*.
For Cc1cccc(C)c1NC(=O)C1CCCN1S(=O)(=O)c1cccc2cccnc12 (stereo unspecified) the results were MBD2 inh 2.0, rCAG binder 0.6, UHRF1 binding 3.1 and LEDGF integ inh 0.0.
CC(CCC(=O)O)C1CCC2C3C(O)CC4CC(O)CCC4(C)C3CC(O)C12C (stereo unspecified) was read as MBD2 inh -4.4, PG9 Ab binder -1.2, rCAG binder 20.6, UHRF1 binding -1.9, DNMT1 block 2.0 and LEDGF integ inh 3.2.
Screening CCN(C(=O)c1cc2c(=O)[nH]c3ccc(C)cc3c2s1)c1cccc(C)c1 returned MBD2 inh 4.5, PG9 Ab binder 0.1, rCAG binder 4.0, UHRF1 binding 4.2, DNMT1 block 30.9 and LEDGF integ inh -3.2.
Fc1cccc(Cc2c(-c3ccco3)nc3ccc(Cl)cn23)c1 was read as DNMT1 block 19.4.
Screening CN(CC(=O)Nc1ccc(F)cc1)C(=O)CCc1nc2sc3c(c2c(=O)[nH]1)CCCC3 returned MBD2 inh -6.9, PG9 Ab binder 14.7*, rCAG binder 17.0, UHRF1 binding -13.2, DNMT1 block 26.1, LEDGF integ inh 5.9, PG9 bind confirm 13.4* and PGV04 counter 31.4*.
`ClC(CCN1CCN(Cc2ccccc2)CC1)c1ccccc1` (stereo unspecified) gave MBD2 inh 1.9, PG9 Ab binder -1.6, rCAG binder -3.4, UHRF1 binding -1.1, DNMT1 block -5.4 and LEDGF integ inh -0.7.
Screening O=C(Cc1cccc2ccccc12)Nc1ccc(-c2cc3ccccc3oc2=O)cc1 returned MBD2 inh -3.7, PG9 Ab binder 18.5*, rCAG binder 19.8, UHRF1 binding -2.9, DNMT1 block -8.5, LEDGF integ inh 0.1, PG9 bind confirm 34.9* and PGV04 counter 44.5*.
O=C(Nc1nc(=O)c2ccccc2s1)c1ccc(F)cc1 was read as MBD2 inh 3.4, PG9 Ab binder 41.5*, rCAG binder 2.0, UHRF1 binding 1.6, DNMT1 block 1.2, LEDGF integ inh -2.3, PG9 bind confirm 65.8* and PGV04 counter 78.0*.
Screening Cc1ccc(-c2nc3ccccc3o2)cc1NC(=S)NC(=O)/C=C/c1ccco1 returned MBD2 inh -0.2, PG9 Ab binder -0.2, rCAG binder 25.2, UHRF1 binding -0.5, DNMT1 block 25.5 and LEDGF integ inh -1.1.

High-throughput results from PubChem BioAssay.
